About 1,400 (0.39%) of roughly 360,000 compounds were called active. Cut-off read from the data, not from the text of the source: active = inhibition above about 5% (passing the limit was not always enough); inactive = the rest. Many of the other results were omitted from the sample, so actives are more common in it than they were.
These molecules were tested against Tyrosine-protein kinase ABL1 (Homo sapiens) + Ras and Rab interactor 1 (Homo sapiens) (UniProt P00519+Q13671) (assay: inhibitors of Rin1-Abl protein binding, primary screen, biochemical, TR-FRET (AID 588664)). Conditions: at 7.35 µM, stronger effect = higher value.
Chain of Tyrosine-protein kinase ABL1 (Homo sapiens) + Ras and Rab interactor 1 (Homo sapiens) (P00519 whole entry, looked up): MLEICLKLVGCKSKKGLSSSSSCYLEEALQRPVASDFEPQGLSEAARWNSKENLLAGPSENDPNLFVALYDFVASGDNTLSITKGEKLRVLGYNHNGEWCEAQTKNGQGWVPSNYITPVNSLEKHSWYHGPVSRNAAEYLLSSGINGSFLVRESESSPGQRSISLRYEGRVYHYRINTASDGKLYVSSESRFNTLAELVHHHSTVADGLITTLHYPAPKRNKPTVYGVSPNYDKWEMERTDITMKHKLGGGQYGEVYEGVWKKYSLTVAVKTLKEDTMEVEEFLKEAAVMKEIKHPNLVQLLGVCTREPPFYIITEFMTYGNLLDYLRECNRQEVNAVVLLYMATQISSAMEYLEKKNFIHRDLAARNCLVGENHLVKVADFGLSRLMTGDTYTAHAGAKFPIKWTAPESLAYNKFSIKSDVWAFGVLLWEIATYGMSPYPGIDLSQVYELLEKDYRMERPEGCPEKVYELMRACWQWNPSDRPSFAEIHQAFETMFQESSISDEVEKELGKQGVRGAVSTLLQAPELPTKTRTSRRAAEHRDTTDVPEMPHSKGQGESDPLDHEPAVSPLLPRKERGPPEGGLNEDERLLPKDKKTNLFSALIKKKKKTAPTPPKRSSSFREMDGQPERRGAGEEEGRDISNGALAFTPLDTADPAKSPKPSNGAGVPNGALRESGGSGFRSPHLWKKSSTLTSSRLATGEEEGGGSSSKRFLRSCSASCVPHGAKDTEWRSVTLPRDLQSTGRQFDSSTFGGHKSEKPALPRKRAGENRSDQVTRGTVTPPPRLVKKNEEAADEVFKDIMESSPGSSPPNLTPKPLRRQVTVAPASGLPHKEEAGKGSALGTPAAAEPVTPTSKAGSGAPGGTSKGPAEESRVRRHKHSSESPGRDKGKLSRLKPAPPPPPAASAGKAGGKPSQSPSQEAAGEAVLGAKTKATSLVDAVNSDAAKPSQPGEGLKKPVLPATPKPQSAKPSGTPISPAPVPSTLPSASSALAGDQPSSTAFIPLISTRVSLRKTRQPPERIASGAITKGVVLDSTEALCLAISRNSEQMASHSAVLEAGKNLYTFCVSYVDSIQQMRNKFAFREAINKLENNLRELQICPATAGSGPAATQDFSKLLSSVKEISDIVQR
Chain of Tyrosine-protein kinase ABL1 (Homo sapiens) + Ras and Rab interactor 1 (Homo sapiens) (Q13671 whole entry, looked up): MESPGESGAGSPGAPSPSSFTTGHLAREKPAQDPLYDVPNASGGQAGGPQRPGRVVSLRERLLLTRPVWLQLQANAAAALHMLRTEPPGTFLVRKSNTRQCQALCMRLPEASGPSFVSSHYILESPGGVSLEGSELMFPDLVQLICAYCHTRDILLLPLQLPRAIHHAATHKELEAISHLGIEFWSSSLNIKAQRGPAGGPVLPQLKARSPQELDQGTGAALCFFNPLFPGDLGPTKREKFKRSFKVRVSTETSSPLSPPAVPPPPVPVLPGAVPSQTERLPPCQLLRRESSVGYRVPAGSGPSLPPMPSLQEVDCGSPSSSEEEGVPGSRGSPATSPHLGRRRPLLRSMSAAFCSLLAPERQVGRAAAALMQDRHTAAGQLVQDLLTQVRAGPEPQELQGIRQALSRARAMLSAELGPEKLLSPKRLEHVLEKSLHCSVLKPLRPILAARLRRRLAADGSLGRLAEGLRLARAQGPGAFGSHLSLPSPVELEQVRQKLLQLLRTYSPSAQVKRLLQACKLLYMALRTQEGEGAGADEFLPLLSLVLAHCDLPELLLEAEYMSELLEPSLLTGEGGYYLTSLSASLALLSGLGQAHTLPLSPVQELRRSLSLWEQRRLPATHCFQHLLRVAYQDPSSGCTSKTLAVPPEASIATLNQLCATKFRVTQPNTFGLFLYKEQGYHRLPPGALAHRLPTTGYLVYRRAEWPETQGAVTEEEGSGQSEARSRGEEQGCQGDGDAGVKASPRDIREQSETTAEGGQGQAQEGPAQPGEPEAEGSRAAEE
`CSCCC(c1nnnn1C(C)(C)C)N1CCC(n2c(=O)[nH]c3ccccc32)CC1` (stereo not given) was tested, and the inhibition was 19.1% (active).
In the case of `O=c1[nH]c2ccccc2n1C1CCN(C(c2ccccc2)c2nnnn2Cc2ccccc2)CC1` (stereo not given), the inhibition was -0.41% (inactive).
`COc1ccc2[nH]c3c(c2c1)CCN[C@H]3C` was tested, and the inhibition was -0.17% (inactive).
For `COc1ccc(-n2nnnc2C(c2cccc3ccccc23)N2CCC(n3c(=O)[nH]c4ccccc43)CC2)cc1` (stereo not given), the inhibition was 0.78% (inactive).
With `CCc1nnc(NS(=O)(=O)c2ccc(N=Cc3c(O)n(-c4ccccc4)c(=O)[nH]c3=O)cc2)s1` the inhibition was 4.11% (inactive).

Reference: PubChem BioAssay AID588664 (The Scripps Research Institute Molecular Screening Center, 2011)
